This is part of a sample that, as a whole, favours compounds with a hit. Of some 83,000 tested, about 20% had one in any assay.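 Activity criterion: percent growth below 10, measured after cells in 96-well plates were exposed to a single compound concentration for 48 hours.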 A number with no mark means an inactive call. The source made the active and inactive calls.

Holding throughout (assay): NCI-60 one-dose screen, 48 h (100 = growth as untreated, 0 = no growth, -100 = all killed)
Common to all, as to settings: 10 µM

For assay [1], the system named is SR leukemia.
Assay [2] deals with RPMI-8226 leukemia.
Assay [3] has as its system OVCAR-8 ovarian.
For assay [4], the system named is OVCAR-5 ovarian.
In assay [5] the test system is OVCAR-4 ovarian.
In assay [6] the test system is SK-OV-3 ovarian.
In assay [7] the test system is IGROV1 ovarian.
Assay [8] relates to OVCAR-3 ovarian.
For assay [9], the system named is HS 578T breast.
Assay [10] deals with NCI/ADR-RES ovarian.

Consider `Nc1nc(Cl)nc2c1ncn2C1O[C@H](CO)[C@@H](O)[C@@H]1F` (stereo not given in full), for which the growth in assay [1] is 7.7% (active); in [2], 105%; in assay [3] it was 27.1%; in assay [4], 47.4%; in [5], 80.2%; in assay [6] it was 34.5%. Moreover, the growth in assay [7] is 53%; in [8], 60.7%; in [9], 82.5%; in assay [10], 16.6%.
As for `CC(=O)Nc1cc2c(cc1Cl)Cc1cc(Cl)ccc1-2`, the growth was 80.1% in assay [1]; 111% in assay [2]; 88.2% in assay [3]; 83.7% in assay [4]; 83.9% in assay [5]; 96% in assay [6]. Besides, the growth was 72.4% in assay [7], 103% in assay [8], 78.6% in assay [9] and 97% in assay [10].
Regarding `O=C1/C=C/[C@@H](O)[C@@H]2C[C@@H](O)C[C@H]2/C=C/CCC[C@H](CCc2ccc(C(F)(F)F)cc2)O1`, the growth is 1.16% (active) in assay [1]; -8.16% (active) in assay [2]; 2.31% (active) in [3]; 13.6% in assay [4]; 9.39% (active) in assay [5]; 12.5% in assay [6]. Moreover, the growth was 5.99% (active) in assay [7], -10.4% (active) in assay [8], 27.8% in assay [9] and 3.21% (active) in assay [10].
With `CCNCC(=O)Nc1ccc(C(=O)OCC)cc1`, the growth in assay [1] is 82.3%; in assay [2] it was 104%; in assay [3], 103%; in assay [4], 103%; in assay [5], 102%; in assay [6], 99.8%. For the same compound, the growth in [7] was 99.3%; in assay [8], 99.9%; in assay [9], 97.4%; in assay [10], 103%.
As for `O=C(N/N=C/c1ccc(Cl)cc1)c1ccccc1Nc1cccc(C(F)(F)F)c1`, the growth in [1] is 45.7%; in [2] it was 82%; in assay [3], 80.3%; in [4], 96.9%; in assay [5] it was 74.8%; in assay [6], 84.9%. Besides, the growth in assay [7] was 59.3%; in assay [8], 60.3%; in assay [9] it was 61.7%; in [10], 88.8%.
With `COc1cc(/C=C/c2cc(/C=C/c3ccc(O)c(OC)c3)n(C(=O)Nc3ccccc3Cl)n2)ccc1O`, the growth in assay [1] was -17.7% (active); in [2], -22.3% (active); in assay [3], 1.5% (active); in [4] it was 13.2%; in assay [5], 6.59% (active); in [6] it was -33.3% (active). In addition, the growth in [7] is -6.58% (active); in assay [8] it was -26.8% (active); in [9] it was -4.71% (active); in [10], 20.8%.
With `O=C1CC(=O)N(C(=O)c2nn(-c3ccc(Cl)cc3)cc2O)N1`, the growth in assay [1] is -31.9% (active); in assay [2], -8% (active); in [3], 30.1%; in [4], 65.2%; in assay [5], 34.1%; in [6] it was 40.7%. For the same compound, the growth in [7] is 34.4%; in assay [8], -4.11% (active); in assay [9], 121%; in [10], 33.6%.
For `CC(C)(C)c1ccc(S(=O)(=O)N[C@H]2CC[C@H]3[C@@H]4CCc5cc(O)ccc5[C@H]4CC[C@]23C)cc1`, the growth in [1] was 20.5%; in assay [2], 37.9%; in [3], 50%; in [4], 92.7%; in assay [5] it was 51.4%; in assay [6], 87%. Further, the growth in [7] is 44.6%; in [8] it was 37.3%; in assay [9], 63.1%; in assay [10] it was 46.4%.
`CC(=O)N[C@H](C(=O)N[C@@H](CCCNC(=N)N)C(=O)N[C@@H](CCCCN)C(=O)N[C@@H](CCCNC(=N)N)C(=O)N[C@]1(C)CCC/C=C\CCC[C@@](C)(C(=O)N[C@@H](CC(C)C)C(=O)N[C@@H](CC(C)C)C(=O)N[C@@H](CCC(N)=O)C(=O)N[C@@H](CCC(=O)O)C(=O)N[C@@H](CCCNC(=N)N)C(=O)N[C@@H](CCC(=O)O)C(=O)N[C@@H](CC(C)C)C(=O)N[C@H](C(=O)N[C@@H](CCC(=O)O)C(N)=O)C(C)C)NC(=O)[C@H](CCCNC(=N)N)NC(=O)[C@H](CC(C)C)NC1=O)C(C)C`: the growth in assay [1] was 104%; in [2], 104%; in [3], 104%; in [4], 111%; in assay [5] it was 107%; in assay [6], 108%. The growth in assay [7] is 110%; in [8], 109%; in [9], 119%; in [10], 109%.
`O=C(CCNC(=O)c1nc(-c2ccccc2)n(-c2ccc(Cl)cc2)n1)NO`: the growth in [1] was 98.6%; in assay [2] it was 103%; in [3], 108%; in [4], 96.4%; in assay [5], 106%; in assay [6], 92.4%. Also, the growth was 102% in assay [7], 98.7% in [8], 107% in [9] and 109% in assay [10].
For the compound `CN1CCN(CC(=O)Nc2cccc(-n3cc(-c4ccncc4)c(-c4ccc(Cl)c(O)c4)n3)c2)CC1`, the growth in assay [1] was 5.84% (active); in assay [2], 15.9%; in assay [3], 57.2%; in [4], 68.2%; in assay [5], 59.8%; in [6], 55.9%. Moreover, the growth was 57.5% in assay [7], 12.8% in assay [8], 38.2% in [9] and 42.2% in assay [10].
Turning to `c1ccc(/C(=N\Nc2ccc3ccccc3n2)c2ccccn2)cc1`, the growth in [1] was -23.6% (active); in [2], 9.21% (active); in assay [3] it was 11.1%; in assay [4] it was 51.1%; in [5] it was 10.1%; in assay [6] it was 20.5%. Also, the growth in assay [7] is 2.49% (active); in assay [8], 22.1%; in assay [9] it was 14.7%; in [10] it was 11.4%.
Turning to `O=C(Nc1cc(Cl)cc2c1-c1ccc(Cl)cc1C2O)C(Cl)Cl` (stereo not given), the growth in assay [1] was 82.3%; in assay [2] it was 65%; in [3], 86.5%; in assay [4], 94.8%; in assay [5], 62.9%; in [6], 102%. In addition, the growth in assay [7] is 73.2%; in [8] it was 97.3%; in assay [9] it was 78.8%; in assay [10], 83.5%.
In the case of `COc1cc2cc(Oc3ccc(NC(=O)c4ccccc4)cc3)c(C)nc2cc1OC`, the growth in [1] is 70.2%; in [2], 96.8%; in [3], 22.7%; in assay [4], 112%; in assay [5], 78.9%; in [6] it was 73.4%. In addition, the growth in assay [7] is 91.5%; in assay [8] it was 83.4%; in assay [9], 57.1%; in assay [10], 81.3%.
As for `CCN(CCCNc1cc2c(c(N)c1S(=O)(=O)O)C(=O)c1ccccc1C2=O)c1ccccc1`, the growth in assay [1] was 118%; in assay [2] it was 101%; in assay [3], 96.4%; in assay [4], 107%; in [5], 109%; in [6] it was 100%. Besides, the growth in assay [7] is 114%; in [8] it was 111%; in [9] it was 93.5%; in assay [10], 99.8%.
Regarding `COc1ccc(C(c2ccc(OCCN(C)C)cc2)c2cc3ccccc3c3ccccc23)cc1` (stereo not given), the growth was -30.6% (active) in [1]; 13.2% in assay [2]; 70.2% in assay [3]; 79.3% in assay [4]; 77.9% in assay [5]; 106% in [6]. The growth in assay [7] is 61.7%; in assay [8], 62.6%; in [9] it was 75.1%; in assay [10] it was 68.1%.
For `CCN(CC)c1ccc(/C=C2\SC(=O)C(Nc3nnc(-c4cccnc4SCc4ccccc4)o3)C2=O)cc1` (stereo not given), the growth in [1] was 11.8%; in assay [2], 23.4%; in assay [3], 24.2%; in assay [4] it was 41.4%; in assay [5] it was 38.6%; in [6], 15.6%. The growth was 56.5% in [7], -13.5% (active) in [8], 26.6% in assay [9] and -9.88% (active) in [10].
`CNC(=O)c1cn(C2CC2)c2cc(N3CCN(C(=O)c4cc(OC)c(OC)c(OC)c4)CC3)c(F)cc2c1=O`: the growth in [1] was 92.2%; in [2], 97.6%; in assay [3] it was 100%; in assay [4] it was 96%; in [5], 98.6%; in assay [6] it was 103%. Further, the growth is 102% in assay [7], 106% in assay [8], 101% in assay [9] and 96.7% in [10].
As for `c1ccc(CSc2ncccc2-c2nnc(SCCN3CCOCC3)o2)cc1`, the growth in assay [1] is 104%; in assay [2] it was 104%; in assay [3], 109%; in assay [4], 119%; in assay [5], 106%; in assay [6] it was 109%. Further, the growth in [7] is 98.3%; in [8], 120%; in assay [9], 133%; in assay [10], 107%.
Turning to `COc1cc(C2CC(c3ccccc3)=NN2C(C)=O)cc(OC)c1OC` (stereo not given), the growth in assay [1] was 28.1%; in [2] it was 81.7%; in [3] it was 51.2%; in assay [4], 92.3%; in assay [5], 78.5%; in assay [6], 47.5%. In addition, the growth in assay [7] was 24.6%; in [8], -10.7% (active); in [9] it was 48.4%; in [10], 11.1%.
As for `CC(=O)C1CCC2C3CC=C4CC(SC(=N)N)CCC4(C)C3CCC12C` (stereo not given), the growth in assay [1] was -36% (active); in assay [2], -7.56% (active); in assay [3], 30.8%; in assay [4], 80.4%; in assay [5] it was 50.1%; in assay [6], 75%. Besides, the growth in assay [7] was 35.7%; in assay [8], 63.1%; in assay [9], 72.6%; in [10], 38.2%.
Regarding `O=C1Cc2cc(CCN3CCN(c4nsc5ccccc45)CC3)c(Cl)cc2N1`, the growth is 86% in assay [1]; 78.9% in assay [2]; 93.7% in assay [3]; 108% in assay [4]; 84.1% in [5]; 121% in assay [6]. Further, the growth in assay [7] is 101%; in assay [8], 97.6%; in [9], 103%; in assay [10], 98.4%.
Turning to `C[C@@H](O)[C@H]1C(=O)N2C(C(=O)O)=C(SC3CN[C@H](C(=O)N(C)C)C3)[C@H](C)[C@H]12` (stereo not given in full), the growth in [1] is 123%; in assay [2], 96.5%; in assay [3], 107%; in assay [4] it was 100%; in assay [5] it was 114%; in assay [6] it was 115%. The growth was 101% in assay [7], 116% in assay [8], 102% in assay [9] and 101% in [10].
For the compound `Oc1cccc(-c2nc3sccn3c2-c2ccncn2)c1`, the growth is 60.1% in [1]; 118% in assay [2]; 102% in assay [3]; 119% in assay [4]; 114% in [5]; 88.4% in [6]. Also, the growth in assay [7] was 91.2%; in [8], 114%; in assay [9] it was 81.7%; in assay [10] it was 94%.
Turning to `C/C(=N\O)c1ccc(NC(=O)CSc2nnc(-c3ccccc3)n2-c2ccccc2)cc1`, the growth is 106% in [1]; 91.2% in assay [2]; 84.7% in assay [3]; 86.2% in assay [4]; 87.3% in assay [5]; 39.3% in assay [6]. Further, the growth in assay [7] is 76.7%; in assay [8], 81.4%; in assay [9], 62.5%; in [10], 90.8%.

(Values after PubChem BioAssay (NCI).)
